# Results: PubChem BioAssay AID504832 (National Center for Advancing Translational Sciences (NCATS), 2011)
# In all, about 310,000 compounds went through this assay and about 18,000 (5.8%) were called active. Not shown: some 22% with an inconclusive outcome. The list comes from a sample in which actives are over-represented; it also holds similar structures and randomly drawn compounds. A call without a number means that no potency is given here. A number with no mark means an inactive call. The call rests on the fitted dose curve; in most records, active means well fitted inhibition curve with a large enough effect; inconclusive means small, poorly fitted or top-dose-only effect, or another doubt; inactive means no such curve, though single readings can be large or run the other way.
# Assay: Primary qHTS for delayed death inhibitors of the malarial parasite plastid, 48 hour incubation
# Conditions: P. falciparum luciferase growth in erythrocytes; series mostly up to 28.7 µM
# Method in brief: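 A one-generation exposure of luciferase-tagged malaria parasites in RPMI 1640/Albumax erythrocyte culture, 37 C and 5% CO2. Inhibition is inferred from decreased luminescence after adding detection reagent.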
# Potency means the concentration at half of the fitted maximal effect.
SMILES,Potency,"activity change, negative = inhibition"
C=CCn1c(SCc2ccccc2)nc2c1c(=O)[nH]c(=O)n2C,inactive,
O=C(C(c1ccccc1)c1ccccc1)N1CCN(CC(O)COc2ccccc2)CC1 (stereo not given),10.4 µM (active),
COc1ccc(CC(=O)OC(C)C(=O)Nc2ccc(S(N)(=O)=O)cc2)cc1 (stereo not given),inactive,
O=C(Nc1ccc(N2CCN(C(=O)c3ccccc3)CC2)c(Cl)c1)c1ncn[nH]1,11.7 µM (active),
CCOC(=O)c1sc(NC(=O)CSc2nc3c(c(=O)n2-c2ccccc2)SCC3)c(C(=O)OCC)c1C,1.65 µM (active),
COCC(=O)N1CCCC(C(=O)c2ccc(C(F)(F)F)cc2)C1 (stereo not given),inactive,
CC[C@@H]1Cc2cc(O)ccc2C2=C1c1ccc(O)cc1C[C@H]2CC,11.7 µM (active),
Cc1ccc(S(=O)(=O)N2CCN(C)CC2)cc1C(=O)NC1CCCCC1,inactive,
CCN(c1ccc2c(c1)OCO2)S(=O)(=O)c1cc(Br)cc2c1N(C(=O)C1CC1)CC2,1.47 µM (active),
Cc1cc(Cl)c2oc(C(=O)N3CCC(O)(c4ccccc4)CC3)c(C)c2c1,inactive,
Cc1ccc(C)c(NC(=O)CN(C)C(=O)c2ccc3ncsc3c2)c1,inactive,
Fc1ccc2[nH]c3c(N4CCN(Cc5ccc6c(c5)OCO6)CC4)ncnc3c2c1,5.22 µM (active),
CC(=C1C(=O)c2ccccc2C1=O)N1CCN(c2ccccn2)CC1,inactive,
C=CC(COCc1ccccc1)N(Cc1ccccc1)S(=O)(=O)c1ccccc1Br (stereo not given),9.28 µM (active),
O=C1c2ccccc2NC(c2ccc(-c3cccc(Cl)c3)o2)N1O (stereo not given),inactive,
OC(COc1ccc(Br)cc1)CN1CCCC1 (stereo not given),inactive,
COc1cccc(CSc2nc3nc(C)cc(C)n3n2)c1,inactive,
CC1CN(C(=O)CCC(=O)NC2CCN(Cc3ccccc3)CC2)c2ccccc2O1 (stereo not given),inactive,
CCCCCCCNC(=O)C1(CC2CC(c3cccc(Br)c3)=NO2)CCN(C(=O)c2cc(OCC)c(OCC)c(OCC)c2)CC1 (stereo not given),0.657 µM (active),
CC(=O)c1cc(-c2ccccc2)n(CC(=O)NC2CCCCC2)c1C,inactive,
COc1cccc(CN(C)CC(O)COC(c2ccccc2)c2ccccc2C)c1 (stereo not given),8.28 µM (active),
COc1cccc(N(C(=O)CNC(=O)c2ccco2)C(C(=O)NC2CCCCC2)c2cccnc2)c1 (stereo not given),inactive,
Cc1ccc(NC(=O)CC(=O)Nc2ccc(C)cc2)cc1,inactive,
COc1ccccc1C(c1nnnn1CC1CCCO1)N1CCN(c2ccccc2)CC1 (stereo not given),11.7 µM (active),
CCc1ccccc1N(CC(=O)NCC1CCCO1)C(=O)CCC(=O)Nc1nccs1 (stereo not given),inactive,
O=C(NCc1cccc(Cl)c1)C1CCN(c2nnc(N3CCCC3=O)s2)CC1,inactive,
CCCc1c(C(=O)O)cnn1-c1ccc(Cl)cc1,inactive,

SMILES,Potency,"activity change, negative = inhibition"
Cc1cc(C)cc(OCc2nnc(SCC(=O)OC3CCCCC3)o2)c1,inactive,
CN(C(=O)COC(=O)CNC(=O)C12CC3CC(CC(C3)C1)C2)c1ccccc1,inactive,
COC(=O)c1ccc2c(C(C)(C)O)c(C(C)(C)O)[nH]c2c1,inactive,
O=C(c1cc2cc(Br)cc(Br)c2oc1=O)N1CCOCC1,inactive,
COc1cc(/C=N/NC(=O)c2ccoc2C)ccc1OCCN1CCCCC1,inactive,
O=C(CC1CCCCC1)Nc1c2c(nn1-c1ccc(F)cc1)CS(=O)(=O)C2,inactive,
CCOc1ccc(-n2c(O)c(/C=N/Nc3nc(C)cc(C)n3)c3ccccc3c2=O)cc1,4.15 µM (active),
Oc1ccccc1C1=NN(c2ccccc2)C(c2ccccc2)C1 (stereo not given),1.31 µM (active),
O=C(CN1C2=NCCN2c2ccccc21)c1cccs1,inactive,
Cc1cc(C(=O)NC2CCN(Cc3ccccc3)CC2)n[nH]1,inactive,
CC1CCc2sc(C(=O)N/N=C/C3CCCCC3)cc2C1 (stereo not given),inactive,
C=CCOc1cccc(CNCc2cccnc2)c1,inactive,
Cc1cc(Oc2ccc(Cl)cc2)nc(SCC(=O)c2ccccc2)n1,inactive,
c1ccc(Cc2cc[n+](Cc3ccccc3)cc2)cc1,1.17 µM (active),
CN(C(=O)C1CCN(c2ncnc3c2nc2n3CCCCC2)CC1)C1CCCCC1,inactive,
C/C(=N/NC(=O)c1ccn(C)n1)c1ccncc1,inactive,
CN(C)CCCNC(=S)N1CCC(c2nc3ccccc3[nH]2)CC1,inactive,
CCC(=O)c1ccc(OCC(=O)Nc2ccc3nc(C)sc3c2)cc1,inactive,
O=C(CC(n1cncn1)C(Cl)(Cl)Cl)c1ccc([N+](=O)[O-])cc1 (stereo not given),,-32.2% [at 0.00184 µM]
COc1ccc(CCNC(=O)CSc2nnc(-c3cccc(F)c3)o2)cc1OC,inactive,
O=C(Cn1nc([N+](=O)[O-])nc1Br)NC1CCCCC1,1.47 µM (active),
Cn1nc(C(F)(F)F)c(C(=O)Nc2cccc(C(F)(F)F)c2)c1SCc1ccc(Cl)cc1,1.85 µM (active),
CN(CC(=O)Nc1cccc(F)c1)C(=O)C1=COCCO1,inactive,
Cc1c(C)c2cc3c4c(oc3c(C)c2oc1=O)CCCC4,inactive,
COc1ccc(-c2csc(Nc3ccc(O)cc3)n2)cc1,inactive,
Cc1ccccc1NC(=O)CSc1nc2ccc(Nc3nc(N4CCOCC4)nc(N4CCOCC4)n3)cc2s1,inactive,
COc1ccc(C(=O)NC2CC2)cc1OC1CCN(Cc2cnn(C)c2)CC1,inactive,

SMILES,Potency,"activity change, negative = inhibition"
C=CCN1CCN(C(=O)CCCc2ccccc2)CC1,inactive,
O=C(O)Cc1ccc(-c2ccccc2)cc1,inactive,
Cc1ccc(S(=O)(=O)N(C)CC(=O)OCC(=O)Nc2ccccc2)cc1,inactive,
COC(=O)C[n+]1cccc2ccccc21,inactive,
CCc1ccc(NC(=O)C(=O)NNC(=O)c2cccs2)cc1,inactive,
CC1CCN(C(=O)CCc2nnc3ccc(NCc4ccco4)nn23)CC1,inactive,
Cc1cc(NS(=O)(=O)c2ccc(NC(=O)C(C)Oc3cccc(C)c3C)cc2)nc(C)n1 (stereo not given),inactive,
COC(=O)c1ccc(C)c(NC(=O)C2CC(=O)N(C3CCCC(C)C3C)C2)c1 (stereo not given),inactive,
COc1ccc(Cc2cc(-c3ccc(F)cc3)n[nH]c2=O)cc1,inactive,
CC[C@@H](C)[C@H](NC(=O)CCc1c(C)c2cc3c4c(oc3c(C)c2oc1=O)CCCC4)C(=O)O,inactive,
CC(OC(=O)c1ccc(S(=O)(=O)N2CCOCC2)cc1)c1ccccc1 (stereo not given),inactive,
CC(CN1CCOCC1)OC(=O)c1ccc(Cl)cc1Cl (stereo not given),inactive,
CCCCC(CC)CNCc1cccn1CCN1CCOCC1 (stereo not given),11.7 µM (active),
CN1CCN(C(=O)c2ccccc2NC(=O)COc2ccccc2Cl)CC1,inactive,
CCOCc1nnc(NC(=O)CCS(=O)(=O)Cc2ccccc2)s1,inactive,
CCOC(=O)Cc1csc(NC(=O)C(C)(C)C)n1,inactive,
O=C(Nc1ncccn1)c1cccs1,inactive,
COc1ccccc1-n1c(SCC(=O)Nc2cccc(C(=O)O)c2)nnc1-c1ccccc1O,inactive,
CCc1noc(C)c1C(=O)NNC(=O)c1ccc(F)cc1,inactive,
CCSc1nnc(SCC(=O)NNC(=O)c2ccccc2F)s1,inactive,
COc1ccc(C(=O)C2CCCN(S(=O)(=O)c3cccc(C)c3)C2)c(C)c1 (stereo not given),inactive,
O=C(CN1C(=O)CSC1=O)N1CCCC(Nc2ccc(F)cc2)C1 (stereo not given),inactive,
COc1ccc(CNS(=O)(=O)c2ccc(-c3cnc(C4CC4)o3)cc2)cc1,inactive,
CN(C(=O)CSc1nnc(-c2ccc(C(C)(C)C)cc2)n1C)C1CCS(=O)(=O)C1 (stereo not given),inactive,
CCn1c(C)cc(=O)cc1-c1ccc(Cl)cc1,inactive,
COc1ccccc1CC(=O)Nc1ccc(S(=O)(=O)N2CCCC2)cc1,inactive,
CC(C)c1ccc(/C=C2\NC(=O)NC2=O)cc1,inactive,

SMILES,Potency,"activity change, negative = inhibition"
CCN(CCn1cccn1)Cc1cn[nH]c1-c1ccc(OC)cc1F,inactive,
COc1cccc(/C=C2/SC(=S)N(CC(=O)NC3C=CS(=O)(=O)C3)C2=O)c1 (stereo not given),inactive,
CCc1ccccc1NC(=O)c1cccs1,inactive,
CN(C)S(=O)(=O)c1cccc(NC(=O)Cc2ccsc2)c1,inactive,
Cc1cc(CNC(=O)c2cccc([N+](=O)[O-])c2)c2ccccc2n1,inactive,
CCOc1ccc(OCc2ccc(C(=O)N(C)c3ccccc3)o2)cc1,inactive,
CCc1cccc(C)c1NC(=O)COC(=O)CC1CCCC1,inactive,
CSCCC(NC(=O)c1ccco1)C(=O)NCCc1ccc(F)cc1 (stereo not given),inactive,
CCOC(=O)c1cc(=O)c2ccc(OCc3ccccc3)cc2o1,inactive,
CCCCCn1c(=O)[nH]c2cc(C(=O)NCCCN3CCCCC3C)ccc2c1=O (stereo not given),9.28 µM (active),
O=C(NC1CCN(Cc2ccccc2)CC1)c1ccccc1F,inactive,
Cc1ccccc1NC(=O)c1ccccc1NS(=O)(=O)c1cccc2cccnc12,inactive,
CC(CN1CCOCC1)OC(=O)c1ccc(C(C)(C)C)cc1 (stereo not given),inactive,
CC(C)(C)c1nc(NCC2CCCO2)c2nnn(Cc3ccccc3)c2n1 (stereo not given),inactive,
CC(=O)c1ccc2c(c1)c1ccccc1n2CC(C)C,inactive,
CC(C)CN(C(=O)Cn1c(=O)cnc2ccccc21)C1CCS(=O)(=O)C1 (stereo not given),inactive,
COc1ccc2c(c1)C(SCC(=O)NCc1ccccc1)CC(C)(C)O2 (stereo not given),inactive,
O=C(CSc1ccc(-c2ccccn2)nn1)Nc1ccccc1,inactive,
Cc1cc(-c2csc(N)n2)c(C)n1-c1ccccc1,14.7 µM (active),
Cc1cccc(NC(=O)Nc2cccc(Oc3c(F)c(F)c(F)c(F)c3F)c2)c1,4.15 µM (active),
N#Cc1c2c(c(N3CCN(CCO)CC3)n3c1nc1ccccc13)CCCC2,0.828 µM (active),
COc1ccc(C2/C(=C(/O)c3ccccc3)C(=O)C(=O)N2C)c(OC)c1 (stereo not given),inactive,
CN1C(=O)/C(=C/c2ccc(C(=O)NC3CCCC3)cc2)Oc2ccccc21,inactive,
COc1ccc(C(=O)CN(C(=O)c2ccc(Cl)cc2)N2C(=O)c3ccccc3C2=O)cc1,inactive,
